From PubChem BioAssay AID1159580 (chemical genetic matrix, 2015)
In all, about 5,500 compounds went through this assay and about 2,000 (36%) were called active. About 18% were inconclusive and are not listed. Rule as the data show it: active = normalized growth mostly below about 0.91 (no sharp cut-off); inconclusive = no clear call, values can overlap the other calls; inactive = mostly above about 0.92. Some of the results follow.

Test: chemical genetic growth profiling, strain panel (AID 1159580);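 also: tested at 20 µM; growth read once vehicle control cultures reached saturation at 30 °C; 1 = growth at the plate median or of vehicle wells; lower values mean less growth of the strain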
Settings: growth OD

Measured: normalized growth

COc1cc(N)c(Cl)cc1C(=O)NC1CCN(Cc2ccccc2)CC1
inactive: S. cerevisiae deletion strains, locus YJR043C, strain POL32, stronger effect = lower value 0.985 | S. cerevisiae deletion strains, locus YJR075W, strain HOC1, stronger effect = lower value 0.978 | S. cerevisiae deletion strains, locus YKL009W, strain mrt4, stronger effect = lower value 0.993 | S. cerevisiae deletion strains, locus YKL068W, stronger effect = lower value 0.974 | S. cerevisiae deletion strains, locus YKL085W, strain MDH1 (second series), stronger effect = lower value 0.995 | S. cerevisiae deletion strains, locus YKL085W, strain MDH1, stronger effect = lower value 0.995 | S. cerevisiae deletion strains, locus YKL160W, strain elf1, stronger effect = lower value 0.991 | S. cerevisiae deletion strains, locus YKL190W, strain CNB1, stronger effect = lower value 0.992 | S. cerevisiae deletion strains, locus YKR001C, strain vps1, stronger effect = lower value 1 | S. cerevisiae deletion strains, locus YKR026C, strain gcn3, stronger effect = lower value 0.988 | S. cerevisiae deletion strains, locus YKR091W, strain srl3, stronger effect = lower value 0.993 | S. cerevisiae deletion strains, locus YLL001W, strain dnm1, stronger effect = lower value 0.99 | S. cerevisiae deletion strains, locus YLL026W, stronger effect = lower value 0.997 | S. cerevisiae deletion strains, locus YLL041C, strain sdh2, stronger effect = lower value 0.996 | S. cerevisiae deletion strains, locus YLR027C, strain aat2, stronger effect = lower value 1 | S. cerevisiae deletion strains, locus YLR039C, strain RIC1, stronger effect = lower value 0.997 | S. cerevisiae deletion strains, locus YLR058C, strain SHM2, stronger effect = lower value 0.988 | S. cerevisiae deletion strains, locus YLR102C, strain apc9, stronger effect = lower value 0.994 | S. cerevisiae deletion strains, locus YLR221C, strain rsa3, stronger effect = lower value 0.996 | S. cerevisiae deletion strains, locus YLR258W, strain gsy2, stronger effect = lower value 0.994 | S. cerevisiae deletion strains, locus YLR262C, strain YPT6 (second series), stronger effect = lower value 1.01 | S. cerevisiae deletion strains, locus YLR262C, strain YPT6, stronger effect = lower value 0.969 | S. cerevisiae deletion strains, locus YLR268W, strain sec22, stronger effect = lower value 0.935 | S. cerevisiae deletion strains, locus YLR320W, strain mms22, stronger effect = lower value 1.01 | S. cerevisiae deletion strains, locus YLR330W, strain CHS5, stronger effect = lower value 0.993 | S. cerevisiae deletion strains, locus YLR342W, strain FKS1 (second series), stronger effect = lower value 1.05 | S. cerevisiae deletion strains, locus YLR342W, strain FKS1, stronger effect = lower value 0.999 | S. cerevisiae deletion strains, locus YLR357W, strain rsc2, stronger effect = lower value 1.02 | S. cerevisiae deletion strains, locus YLR370C, strain arc18, stronger effect = lower value 0.998 | S. cerevisiae deletion strains, locus YLR371W, strain rom2, stronger effect = lower value 0.989 | S. cerevisiae deletion strains, locus YLR384C, strain iki3, stronger effect = lower value 0.993 | S. cerevisiae deletion strains, locus YLR418C, strain cdc73, stronger effect = lower value 0.968 | S. cerevisiae deletion strains, locus YML016C, strain PPZ1, stronger effect = lower value 1 | S. cerevisiae deletion strains, locus YML032C, strain rad52, stronger effect = lower value 0.969 | S. cerevisiae deletion strains, locus YML120C, strain ndi1, stronger effect = lower value 0.993 | S. cerevisiae deletion strains, locus YML124C, strain tub3, stronger effect = lower value 0.996 | S. cerevisiae deletion strains, locus YMR058W, strain fet3, stronger effect = lower value 1 | S. cerevisiae deletion strains, locus YMR078C, strain ctf18, stronger effect = lower value 0.986 | S. cerevisiae deletion strains, locus YMR125W, strain sto1, stronger effect = lower value 0.988 | S. cerevisiae deletion strains, locus YMR129W, stronger effect = lower value 1 | S. cerevisiae deletion strains, locus YMR205C, strain PFK2, stronger effect = lower value 0.997 | S. cerevisiae deletion strains, locus YMR223W, strain ubp8, stronger effect = lower value 1.04 | S. cerevisiae deletion strains, locus YMR231W, strain pep5, stronger effect = lower value 0.985 | S. cerevisiae deletion strains, locus YMR263W, strain SAP30, stronger effect = lower value 0.978 | S. cerevisiae deletion strains, locus YMR307W, strain GAS1, stronger effect = lower value 1.09 | S. cerevisiae deletion strains, locus YNL067W, strain RPL9B, stronger effect = lower value 0.969 | S. cerevisiae deletion strains, locus YNL071W, strain lat1, stronger effect = lower value 0.997 | S. cerevisiae deletion strains, locus YNL128W, strain TEP1, stronger effect = lower value 0.984 | S. cerevisiae deletion strains, locus YNL153C, strain GIM3, stronger effect = lower value 0.985 | S. cerevisiae deletion strains, locus YNL209W, strain ssb2, stronger effect = lower value 1.01 | S. cerevisiae deletion strains, locus YNL233W, strain BNI4, stronger effect = lower value 0.99 | S. cerevisiae deletion strains, locus YNL248C, strain rpa49, stronger effect = lower value 0.991 | S. cerevisiae deletion strains, locus YNL250W, strain rad50, stronger effect = lower value 1 | S. cerevisiae deletion strains, locus YNL271C, strain bni1, stronger effect = lower value 0.995 | S. cerevisiae deletion strains, locus YNL298W, strain CLA4, stronger effect = lower value 0.974 | S. cerevisiae deletion strains, locus YNL307C, strain MCK1, stronger effect = lower value 0.977 | S. cerevisiae deletion strains, locus YNL322C, strain KRE1 (second series), stronger effect = lower value 0.994 | S. cerevisiae deletion strains, locus YNL322C, strain KRE1, stronger effect = lower value 0.991 | S. cerevisiae deletion strains, locus YNR049C, strain mso1, stronger effect = lower value 0.997 | S. cerevisiae deletion strains, locus YNR052C, strain pop2, stronger effect = lower value 0.993 | S. cerevisiae deletion strains, locus YOL006C, strain TOP1, stronger effect = lower value 0.933 | S. cerevisiae deletion strains, locus YOL012C, strain htz1 1.69 | S. cerevisiae deletion strains, locus YOL147C, strain pex11, stronger effect = lower value 0.996 | S. cerevisiae deletion strains, locus YOR001W, strain rrp6, stronger effect = lower value 0.996 | S. cerevisiae deletion strains, locus YOR061W, strain CKA2, stronger effect = lower value 0.994 | S. cerevisiae deletion strains, locus YOR069W, strain VPS5, stronger effect = lower value 0.989 | S. cerevisiae deletion strains, locus YOR070C, strain gyp1, stronger effect = lower value 0.997 | S. cerevisiae deletion strains, locus YOR080W, strain dia2, stronger effect = lower value 1.01 | S. cerevisiae deletion strains, locus YOR083W, strain WHI5, stronger effect = lower value 1 | S. cerevisiae deletion strains, locus YOR106W, strain vam3, stronger effect = lower value 1 | S. cerevisiae deletion strains, locus YOR136W, strain idh2, stronger effect = lower value 0.996 | S. cerevisiae deletion strains, locus YOR144C, strain elg1, stronger effect = lower value 0.982 | S. cerevisiae deletion strains, locus YOR184W, strain ser1, stronger effect = lower value 0.965 | S. cerevisiae deletion strains, locus YOR265W, strain rbl2, stronger effect = lower value 0.998 | S. cerevisiae deletion strains, locus YOR270C, strain vph1, stronger effect = lower value 1.02 | S. cerevisiae deletion strains, locus YOR290C, strain snf2, stronger effect = lower value 0.984 | S. cerevisiae deletion strains, locus YOR316C, strain cot1, stronger effect = lower value 0.963 | S. cerevisiae deletion strains, locus YPL051W, strain arl3, stronger effect = lower value 0.993 | S. cerevisiae deletion strains, locus YPL055C, strain LGE1, stronger effect = lower value 0.976 | S. cerevisiae deletion strains, locus YPL078C, strain atp4, stronger effect = lower value 0.995 | S. cerevisiae deletion strains, locus YPL106C, strain sse1, stronger effect = lower value 0.99 | S. cerevisiae deletion strains, locus YPL240C, strain hsp82, stronger effect = lower value 0.999 | S. cerevisiae deletion strains, locus YPL241C, strain CIN2, stronger effect = lower value 0.998 | S. cerevisiae deletion strains, locus YPR119W, strain clb2, stronger effect = lower value 0.985 | S. cerevisiae deletion strains, locus YPR141C, strain kar3, stronger effect = lower value 0.986 | S. cerevisiae deletion strains, locus YPR163C, strain tif3, stronger effect = lower value 0.986 | S. cerevisiae deletion strains, locus YPR167C, strain met16, stronger effect = lower value 0.983 | S. cerevisiae deletion strains, strain wtn01, stronger effect = lower value 0.949 | S. cerevisiae strains, strain wild type, stronger effect = lower value 1
